PubChem BioAssay (NCATS)
Results filed as inconclusive are left out. Some of the results follow. Active and inactive are the calls of the source. The call rests on the fitted dose curve; in most records, active means well fitted curve in the direction sought with a large enough effect; inconclusive means small, poorly fitted or top-dose-only effect, or another doubt; inactive means no such curve, though single readings can be large; an effect the other way counts as inactive or inconclusive.

Legend:
[1] = Cell Viability - LYMP2-016 (AID 984); further: nearly all actives have a fitted effect of over 55% in size
Summary of the method: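 Cells were seeded at 2500 per well and rested 5 hr before a 24 hr compound exposure at 37 C. Viability was then gauged as cellular ATP by luciferase luminescence, with AC50 values fitted to the Hill equation.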

[2] = Cell Viability - LYMP2-018 (AID 985); further: nearly all actives have a fitted effect of over 50% in size
Summary of the method: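 Human lymphoblastoid LYMP2-018 cells, 2500/well, settled 5 hr at 37 C then exposed to compound 24 hr at 37 C; intracellular ATP measured by CellTiter-Glo luminescence. AC50 from Hill-equation concentration-response fits.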

[3] = Cell Viability - LYMP2-020 (AID 986); further: series mostly up to about 92 µM; nearly all actives have a fitted effect of over 55% in size
Summary of the method: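 Human lymphoblastoid LYMP2-020 cells (2500/well) preincubated 5 h at 37 C, then treated 24 h at 37 C. Viability measured as intracellular ATP by CellTiter-Glo luminescence after 30 min at room temperature; AC50 from Hill fits.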

[4] = Cell Viability - LYMP2-022 (AID 987); further: nearly all actives have a fitted effect of over 55% in size
Summary of the method: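 LYMP2-022 lymphoblastoid cells (2500/well, complete medium) were treated with compounds for 24 hours at 37 C; intracellular ATP was then read by CellTiter-Glo luminescence after 30 min at room temperature. AC50 values were derived from Hill-equation fits.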

[5] = Cell Viability - LYMP2-024 (AID 988); further: nearly all actives have a fitted effect of over 60% in size
Summary of the method: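 Human lymphoblastoid LYMP2-024 cells (2500/well) rested 5 hr, then treated with compound for 24 hr at 37 C in complete medium. Viability was measured as intracellular ATP by CellTiter-Glo luminescence. AC50 values came from Hill-equation fits.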

[6] = Cell Viability - LYMP2-026 (AID 989); further: nearly all actives have a fitted effect of over 50% in size
Summary of the method: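 Human lymphoblastoid LYMP2-026 cells, 2500/well, exposed to compound 24 h at 37 C in complete medium. Viability as intracellular ATP by CellTiter-Glo luminescence; AC50 from Hill fits of qHTS concentration-response.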

[7] = Cell Viability - LYMP1-002 - Assay at 24 hr (AID 993)
Summary of the method: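 Human lymphoblastoid LYMP1-002 cells (2500/well) treated 24 h at 37 °C; viability as intracellular ATP by CellTiter-Glo luminescence. Tetraoctylammonium bromide as positive control; AC50 from Hill-equation fits of qHTS concentration-response.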

[8] = Cell Viability - LYMP1-002 - Assay at 40 hr (AID 994); further: nearly all actives have a fitted effect of over 60% in size
Summary of the method: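 LYMP1-002 human lymphoblastoid cells (2500/well, complete medium) were treated with compounds for 40 hr at 37 C. Intracellular ATP was measured by CellTiter-Glo luminescence, and AC50 values came from Hill-equation fits of concentration-response data; tetraoctylammonium bromide was the positive control.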

[9] = Counterscreen for APE1 Inhibitors: Fluorescent Dye Displacement Assay (AID 2564);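 further: loss of thiazole orange fluorescence as the dye is displaced from duplex DNA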
Summary of the method: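 ThO 250 nM + dsDNA 50 nM (THF abasic site, 5'-TAMRA), Tris-HCl pH7.5/50mM NaCl/2 mM MgCl2/0.01% Tween-20; compounds pin-transferred; ex 480/em 540 nm endpoint. Neutral = no compound; no-DNA ThO wells = negative control.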

[10] = target: Endonuclease 4 (Escherichia coli (strain K12)) (UniProt P0A6C1); assay: Counterscreen for APE1 Inhibitors: qHTS Assay for Inhibitors of Endonuclease IV (AID 2565)
Summary of the method: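 qHTS concentration-response format; LOPAC1280 tested under APE1-screen conditions. 2 nM enzyme, 15 min compound preincubation at RT, then 50 nM TAMRA/BHQ-2 abasic substrate; kinetic fluorescence read, three reads at 60 s intervals.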

[11] = target: DNA repair nuclease/redox regulator APEX1 (Homo sapiens) (UniProt P27695); assay: Confirmation qHTS Assay for Inhibitors of the Human Apurinic/apyrimidinic Endonuclease 1 (APE1) (AID 2572);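 further: fluorescence gain from purified APE1 cutting a TAMRA/BHQ-2 THF abasic duplex; nearly all actives have a fitted effect of over 30% in size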
Summary of the method: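 Enzyme and test compound were incubated for 15 min at room temperature, after which a 50 nM (final) double-stranded abasic-site substrate bearing 5'-TAMRA and 3'-BHQ-2 was added. Incision was followed as fluorescence increase over three reads.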

[12] = target: DNA repair nuclease/redox regulator APEX1 (Homo sapiens) (UniProt P27695); assay: qHTS FP-Based Assay for Inhibitors of the Human Apurinic/apyrimidinic Endonuclease 1 (APE1) (AID 2573)
[13] = target: ATP-dependent 6-phosphofructokinase (Trypanosoma brucei brucei) (UniProt O15648); assay: qHTS Assay to Find Inhibitors of T. brucei phosphofructokinase: hit validation (AID 492961);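 further: luminescence reports ADP formed as PFK phosphorylates fructose-6-phosphate with ATP; series mostly up to about 51 µM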
Summary of the method: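 Measures ADP output of PFK (1.25 nM) at 0.1 mM ATP, 0.5 mM F6P, pH 8.0 TEA buffer with 5 mM MgCl2. No-enzyme wells define full inhibition; uninhibited enzyme wells define zero.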

Measured: Potency

Sequence of DNA repair nuclease/redox regulator APEX1 (Homo sapiens) (P27695 whole entry, looked up): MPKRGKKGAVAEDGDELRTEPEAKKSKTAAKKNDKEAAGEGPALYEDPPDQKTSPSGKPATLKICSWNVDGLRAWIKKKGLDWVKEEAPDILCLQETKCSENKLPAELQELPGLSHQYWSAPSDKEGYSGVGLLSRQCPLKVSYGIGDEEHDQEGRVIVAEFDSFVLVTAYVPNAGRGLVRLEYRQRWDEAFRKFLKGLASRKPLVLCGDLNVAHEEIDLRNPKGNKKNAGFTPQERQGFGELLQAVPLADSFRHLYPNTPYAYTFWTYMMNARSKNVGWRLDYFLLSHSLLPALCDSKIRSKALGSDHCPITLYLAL
Sequence of ATP-dependent 6-phosphofructokinase (Trypanosoma brucei brucei) (O15648 whole entry, looked up): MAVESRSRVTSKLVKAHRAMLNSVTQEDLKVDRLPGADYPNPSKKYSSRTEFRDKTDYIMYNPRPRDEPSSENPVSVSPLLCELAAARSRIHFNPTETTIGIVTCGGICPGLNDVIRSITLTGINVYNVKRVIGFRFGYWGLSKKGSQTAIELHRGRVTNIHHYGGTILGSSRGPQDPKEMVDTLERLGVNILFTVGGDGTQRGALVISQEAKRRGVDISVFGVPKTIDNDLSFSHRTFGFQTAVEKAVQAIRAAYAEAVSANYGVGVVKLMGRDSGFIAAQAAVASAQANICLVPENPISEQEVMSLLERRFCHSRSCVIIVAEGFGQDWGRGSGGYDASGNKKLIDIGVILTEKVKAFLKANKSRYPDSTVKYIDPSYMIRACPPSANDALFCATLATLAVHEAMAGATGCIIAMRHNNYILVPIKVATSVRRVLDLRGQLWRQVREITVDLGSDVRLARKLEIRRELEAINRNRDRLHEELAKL

C=CCc1ccc2c(c1)OCO2
inactive: [1] | [2] | [3] | [4] | [5] | [6] | [7] | [8]

CCNC[C@H](O)c1cccc(O)c1
inactive: [9] | [10] | [11] | [12]

C[C@@]12CC[C@H]3[C@@H](CC[C@@H]4C[C@H]5S[C@H]5C[C@]43C)[C@H]1CC[C@H]2O
inactive: [13]
